About 83,000 compounds went through this panel and 20% of them were active in at least one assay; those are over-represented in the sample as a whole.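 Percent growth is the endpoint: 0 to 100 indicates growth inhibition (40 means 60% inhibition), 0 means no net growth, and negative values indicate cell death.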 Active and inactive are the calls of the source. Rule for the calls: active = growth percent below 10; inactive = the rest.
System: RXF 393 renal
Assay: NCI-60 one-dose screen, 48 h (100 = growth as untreated, 0 = no growth, -100 = all killed)
Conditions: 10 µM unless noted

SMILES | growth
CCCC/C(=C\c1ccc(O)c(O)c1)C(=O)NC(Cc1ccccc1)C(=O)C(=O)NCCc1ccc(OC)cc1 (stereo not given) | 96% (inactive)
CCN(CC)c1ccc(/C=N/NC(=O)c2ccc(NS(C)(=O)=O)cc2)cc1 | 12.3% (inactive)
Cc1ccc(C)c(NC2=C(Cl)C(=O)c3nc(C)ccc3C2=O)c1 | -43.5% (active)
O=C(CSc1nnc(-c2cccs2)n1-c1ccccc1)Nc1ccccc1F | 90.7% (inactive)
Cc1ccc(CSC2=C(Cl)CN(c3ccc(Cl)cc3)C2=O)cc1 | 111% (inactive)
Cn1ncc2c(C(=O)c3ccc(F)cc3)nc(C(C)(C)C)nc21 | 94.1% (inactive)
O=C(CSc1nc2ccccc2c(=O)n1-c1ccccc1)N/N=C/c1ccc(Oc2ccc(Cl)cc2)cc1 | 42% (inactive)
Cc1cccc(N2CCN(C3=C(Cl)C(=O)c4ncccc4C3=O)CC2)c1 | 52.2% (inactive)
N/C(=N\C(N)=N\c1nc2ccccc2s1)c1ccc(Cl)cc1 | 92.6% (inactive)
N#Cc1nc(-c2ccccc2)oc1N1CCC(C2(C(F)(F)F)N=N2)CC1 | 99.4% (inactive)
CC(C)(C)c1cc(NC(=O)Nc2ccc(-c3cn4c5c(sc4n3)CCc3cn(CCCN4CCCCC4)cc3-5)cc2)no1 | -71.6% (active)
Cc1csc(/N=C(N)/N=C(\N)c2cccc(Br)c2)n1 | 94.1% (inactive)
Cc1cc2nc(C(Cl)Cl)nc(-c3ccc(S(=O)(=O)N(C)C)cc3)n2n1 | 59.5% (inactive)
C#Cc1nc(/C=C\CCCCCCC(=O)NO)cs1 | -4.23% (active)
O=C1C(SCc2ccccc2)=C(Cl)CN1c1ccccc1 | 105% (inactive)

— PubChem BioAssay (NCI)
